Measured values: PubChem BioAssay (NCI)
The panel holds about 83,000 compounds, 20% with a hit somewhere; the sample as a whole holds those more often.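 Growth was measured after 48 h exposure to one concentration of compound in 96-well plates. Values under 10 count as active.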 A number with no mark means an inactive call. Active and inactive are the calls of the source.

Legend:
Assay in all cases: NCI-60 one-dose screen, 48 h (100 = growth as untreated, 0 = no growth, -100 = all killed)
Conditions in all cases: 10 µM unless noted
HCT-15 colon = test system: HCT-15 colon
HT29 colon = test system: HT29 colon
SNB-75 CNS = test system: SNB-75 CNS
SNB-19 CNS = test system: SNB-19 CNS
U251 CNS = test system: U251 CNS
PC-3 prostate = test system: PC-3 prostate
SK-MEL-5 melanoma = test system: SK-MEL-5 melanoma
UACC-62 melanoma = test system: UACC-62 melanoma
LOX IMVI melanoma = test system: LOX IMVI melanoma
SK-MEL-28 melanoma = test system: SK-MEL-28 melanoma

| SMILES | growth (HCT-15 colon) | growth (HT29 colon) | growth (SNB-75 CNS) | growth (SNB-19 CNS) | growth (U251 CNS) | growth (PC-3 prostate) | growth (SK-MEL-5 melanoma) | growth (UACC-62 melanoma) | growth (LOX IMVI melanoma) | growth (SK-MEL-28 melanoma) |
| --- | --- | --- | --- | --- | --- | --- | --- | --- | --- | --- |
| O=C(Nc1ccc(N=Cc2c(O)[nH]c3ccccc23)cc1)Nc1ccc(S(=O)(=O)Nc2ncccn2)cc1 | 97.4% | 104% | 99% | 101% | 103% | 94.1% | 100% | 103% | 101% | 120% |
| CCN(CC)S(=O)(=O)c1ccc(-c2nc(C(Cl)Cl)nc3cc(-c4ccc(F)cc4)nn23)cc1 | 23.3% | 4.77% (active) | 56.5% | 40.2% | 17.7% | 18.6% | 83.3% | 54.2% | 32% | 27.9% |
| Cc1cc(Br)ccc1-n1cc(C#N)c(N)c1C(=O)c1ccc(Br)cc1 | 97.6% | 102% | 95.6% | 96.3% | 99.9% | 103% | 95.7% | 94.3% | 96.6% | 102% |
| Cc1ccc(-c2nc(SCC(=O)c3ccccc3)nc(Nc3ccc(S(N)(=O)=O)cc3)c2C#N)cc1 | 72.1% | 92.3% | 80% | 77.3% | 47.4% | 92.6% | 75.5% | 80.3% | 15.4% | 81.1% |
| NC1C2CCC1CN(c1cnc(C(=O)Nc3cc(F)cc4cccnc34)cn1)C2 (stereo not given) | 6.16% (active) | 22.7% | 46.4% | 69.7% | 60.1% | 61.4% | 93.2% | 78.9% | 26.3% | 63.5% |
| CC(O)c1cccc(/C(N)=N/C(N)=N/c2nc3ccccc3s2)c1 (stereo not given) | 56.7% | 110% | 80% | 89.3% | 74.2% | 64.9% | 83.4% | 87.8% | 64.3% | 100% |
| O=C(CCCCCCNC(=O)C(O)(O)C(F)(F)F)Nc1ncc(-c2ccccc2)s1 | 2.35% (active) | 4.15% (active) | 35.1% | 6.24% (active) | -62.6% (active) | 22.7% | -67.2% (active) | -76.6% (active) | -78.2% (active) | -19.6% (active) |
| O=C(CCCCCCN1CC(=O)N2[C@@H](c3ccccc3Br)c3[nH]c4ccccc4c3C[C@H]2C1=O)NO | 90.2% | 37.2% | 21.8% | 55.4% | 44.7% | 56% | 30% | 21.6% | -60.4% (active) | 31.6% |
| CN(C)CCCOc1ccc(C(=C(c2ccccc2)C2CCCC2)c2ccc(OCCCN(C)C)cc2)cc1 | -89.2% (active) | -86.3% (active) | -66.1% (active) | -80.4% (active) | -74.4% (active) | -65.5% (active) | -95.7% (active) | -91.6% (active) | -84.3% (active) | -96.4% (active) |
| O=C1Nc2ccc(F)cc2/C1=C\C(=O)c1ccc(NS(=O)(=O)c2ccccc2)cc1 | 59.7% | 81% | 76.1% | 95.6% | 94.1% | 92% | 97.3% | 77.7% | 21.4% | 105% |
| Clc1cccc(/C=N/Nc2nc(N/N=C/c3cccc(Cl)c3)nc(N3CCOCC3)n2)c1 | -11.1% (active) | 8.21% (active) | 103% | 88% | 60.4% | 41.5% | 44.1% | 91.7% | 32.6% | 29.8% |
| O=C(CSc1nc2ccccc2c(=O)n1CCc1ccccc1)Nc1ccc(S(=O)(=O)Nc2ccc(Cl)nn2)cc1 | 92.4% | 117% | 78.7% | 92.2% | 92.9% | 89.3% | 98.6% | 84.6% | 96.1% | 108% |
| Cc1ccc(Nc2nc(SC(C)C)nc(-c3ccccc3)c2C#N)cc1 | 95.1% | 101% | 91.1% | 97.1% | 103% | 99.9% | 83.5% | 95.5% | 96.4% | 96.8% |
